High-throughput results from PubChem BioAssay.
In the library only some 1.6% were active in any assay of this set; here they are far more common.
KCNQ2 pot: KCNQ2 (rat) channel potentiation. O88943. CHO-K1 KCNQ2, FluxOR thallium flux fluorescence; active compounds read high. B-score at 10 µM. 310,000 tested, 0.54% active. AID 2239;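 active means fluorescence ratio B-score at least 3 SD of library B-scores, with initial fluorescence B-score within 3 of them, cut at about 5.3 in these data; same plate scores as AID 2156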;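 further: B-score of peak minus minimum over baseline fluorescence ratio after K+ and Tl+ stimulus; positive B-score means potentiation of KCNQ2 with more thallium influx and brighter signal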
KCNQ2 inh: KCNQ2 (rat) channel inhibition. B-score at 10 µM. 310,000 tested, 1.1% active. AID 2156. CHO-K1 KCNQ2, FluxOR thallium flux, 20 min; active compounds read low. O88943;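 active means fluorescence ratio B-score at most minus 3 library SDs, with starting brightness B-score within 2 library SDs, cut at about -5.5 in these data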
Kir21 conf inh: confirmation of mouse Kir2.1 potassium channel inhibitors; shares compounds with KCNQ2 pot; Kir2.1-expressing cells, FluxOR thallium flux fluorescence; active compounds read low; Tl flux remaining, % of negative control (active compounds read low), % at 10 µM; 2,300 tested, 41% active; AID 2032;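 active means Primary-screen hit whose thallium flux fell at least 3 control SD below untreated wells in both duplicates, with normal baseline fluorescence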
HEK293 Tl flux: counter-screen for Kir2.1 inhibitors: effect in parental HEK293 cells. shares compounds with KCNQ2 pot. FluxOR thallium flux fluorescence; 0% = unstimulated blank wells. FluxOR signal as % of negative control (100 = no effect), % at 10 µM. 2,300 tested, 19% active. AID 2105;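 active means dye signal at least 3 control SD above or below untreated wells in both duplicates, raw fluorescence within 3, either direction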;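 further: percent is based on the flux ratio of peak minus minimum fluorescence over baseline F0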
CHO-K1 ctr: counter-screen for KCNQ2 potentiators: effect in parental CHO-K1 cells; activity increase over 3SD of controls, % at 10 µM; shares compounds with KCNQ2 pot; FluxOR thallium flux fluorescence; zero = vehicle mean+3SD, 100% = vehicle-minus-blank window; AID 2282; 1,200 tested, 43% active;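 active means signal rise of at least 3 SD above the untreated control mean, in both duplicate wells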;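 further: counter screen of KCNQ2 potentiator hits so any rise reflects channel-independent effects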
KCNQ1 sel pot: human KCNQ1 counter-target activity of KCNQ2 potentiators; shares compounds with KCNQ2 pot; CHO KCNQ1 stable, FluxOR thallium flux fluorescence; beyond 3SD, as % of vehicle-control signal; activation over 3SD threshold, % at 10 µM; 1,200 tested, 28% active; AID 2283;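 active means fluorescence ratio rise of at least 3 SD of vehicle wells above their mean, in both replicate wells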
KCNQ2 pot confirm: rat KCNQ2 channel potentiator confirmation | shares compounds with KCNQ2 pot | CHO-KCNQ2 cells, FluxOR thallium flux fluorescence | potentiation, less the hit threshold, % at 10 µM | 1,200 tested, 68% active | AID 2287;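 active means fluorescence ratio rising 3 SD or more over the vehicle control mean in both replicates, plus primary screen hit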;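 further: peak minus minimum thallium fluorescence divided by baseline after K/Tl stimulus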
Kir21 spec: selectivity of KCNQ2 potentiators: effect on mouse Kir2.1; HEK293 Kir2.1, FluxOR thallium flux fluorescence; shares compounds with KCNQ2 pot; AID 2345; 1,200 tested, 2% active; activity over 3SD threshold, % at 10 µM;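 active means fluorescence ratio rise of at least 3 SD above the vehicle-control mean, seen in both replicates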
KCNQ2 W236L pot: potentiates the retigabine-insensitive rat KCNQ2 W236L mutant channel. 940 tested, 10% active. current increase over 3SD of negative controls (%), active compounds read high, % at 25 µM. AID 2558. CHO KCNQ2-W236L, automated patch clamp current. shares compounds with KCNQ2 pot;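 active means current increase at least 3 SD of the untreated controls above them in both duplicate recordings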
Target sequence (O88943 whole entry W236L, looked up): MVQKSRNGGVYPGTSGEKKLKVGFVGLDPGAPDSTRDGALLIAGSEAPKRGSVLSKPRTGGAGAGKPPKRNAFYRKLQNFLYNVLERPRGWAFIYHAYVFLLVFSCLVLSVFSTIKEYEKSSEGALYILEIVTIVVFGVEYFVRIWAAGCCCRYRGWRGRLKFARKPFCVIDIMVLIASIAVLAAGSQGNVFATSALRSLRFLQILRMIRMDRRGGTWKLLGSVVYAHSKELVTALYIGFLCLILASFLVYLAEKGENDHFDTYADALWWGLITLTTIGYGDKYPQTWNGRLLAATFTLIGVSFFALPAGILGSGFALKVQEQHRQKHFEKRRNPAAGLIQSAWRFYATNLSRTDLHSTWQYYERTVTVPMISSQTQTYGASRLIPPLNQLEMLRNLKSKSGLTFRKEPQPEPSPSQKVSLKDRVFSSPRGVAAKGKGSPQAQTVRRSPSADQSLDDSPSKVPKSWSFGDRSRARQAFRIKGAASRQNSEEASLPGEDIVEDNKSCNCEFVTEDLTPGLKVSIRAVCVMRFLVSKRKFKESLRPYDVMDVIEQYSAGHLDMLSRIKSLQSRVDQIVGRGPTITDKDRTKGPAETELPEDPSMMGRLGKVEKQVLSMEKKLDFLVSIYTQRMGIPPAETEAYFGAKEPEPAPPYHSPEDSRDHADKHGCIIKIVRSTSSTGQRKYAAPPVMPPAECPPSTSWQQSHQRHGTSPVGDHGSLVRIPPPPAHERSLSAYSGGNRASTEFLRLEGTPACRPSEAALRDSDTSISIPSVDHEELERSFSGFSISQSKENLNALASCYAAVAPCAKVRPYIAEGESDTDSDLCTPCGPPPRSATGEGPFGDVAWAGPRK
A number is an active result; 0 = inactive; - = no result shown.

SMILES	KCNQ2 pot	KCNQ2 inh	Kir21 conf inh	HEK293 Tl flux	others
CC(c1ccccc1)N(CCC(c1ccccc1)C1CCOC(C)(C)C1)C(=O)c1ccco1 (centres undefined)	-	0	-	-
Cc1cc(C)n(-c2nc3ccccc3nc2N2CCN(C(=O)c3ccc(F)cc3)CC2)n1	-	0	-	-
Cc1ccc(S(=O)(=O)Nc2cc(C(C)C)c(O)cc2C)cc1	-	0	34%	71%
Cc1ccc(NC(=O)CNC(=O)CC23CC4CC(CC(C4)C2)C3)c(O)c1	10	0	0	0	CHO-K1 ctr=0;KCNQ1 sel pot=0;KCNQ2 pot confirm=25;Kir21 spec=0;KCNQ2 W236L pot=0
NS(=O)(=O)c1ccc(CCNC(=O)Cc2cccs2)cc1	-	0	-	-
COc1ccccc1NC(=O)CC1C(=O)Nc2ccccc2N1C(=O)c1ccccc1 (centres undefined)	0	0	-	-
Cc1ccsc1C(=O)N1CC=C(c2ccccc2)CC1	-	0	-	-
O=C(NCc1ccccc1Cl)c1ccccc1Oc1ccccc1	-	0	-	-
CCn1c(COc2ccc(C)cc2)nnc1SCc1ccc(C#N)cc1	-	0	68%	0
CCOc1cc(C)c(Cl)cc1S(=O)(=O)NCc1ccco1	-	0	56%	0
Cc1ccc(/C=N/NC(=O)CNC(=O)c2cccc([N+](=O)[O-])c2C)o1	0	0	-	-
CCc1cc(C(=O)O)c(NC(=O)C(c2ccccc2)c2ccccc2)s1	0	0	-	-
OCCCn1c(C2CCCN2c2nc(-c3ccc(F)cc3)cs2)nc2cc(Cl)c(N3CCCCC3)cc21 (centres undefined)	10.4	0	0	0	CHO-K1 ctr=0;KCNQ1 sel pot=0;KCNQ2 pot confirm=54.9;Kir21 spec=0;KCNQ2 W236L pot=0
CS(=O)(=O)N(CC(=O)N1CCc2ccccc2C1)Cc1ccc(F)cc1	-	0	-	-
O=C(N/N=C/c1ccc([N+](=O)[O-])cc1)c1cccnc1	-	0	-	-
COc1ccc(CN2CCN(C3CCC3)CC2CCO)c(F)c1 (centres undefined)	13.1	0	0	0	CHO-K1 ctr=0;KCNQ1 sel pot=0;KCNQ2 pot confirm=0;Kir21 spec=0
CCc1nc(SCC(N)=O)c2c(=O)n(C)c(=O)n(C)c2n1	0	0	-	-
O=C(CCC1CCCCC1)Nc1ccccc1-c1ccccc1	12	0	0	0	CHO-K1 ctr=38;KCNQ1 sel pot=0;KCNQ2 pot confirm=74;Kir21 spec=0;KCNQ2 W236L pot=0
Cc1cc(NCCOCCO)n2ncc(-c3ccc(Cl)cc3)c2n1	6.16	0	0	0	CHO-K1 ctr=2.2;KCNQ1 sel pot=0;KCNQ2 pot confirm=4.4;Kir21 spec=0;KCNQ2 W236L pot=0
COC(=O)c1cccc(NC(=O)c2cc(OC)c(OC)c(OC)c2Br)c1	-	0	-	-
O=C(O)c1cc(-c2cccs2)nn1-c1cccc(Cl)c1	8.9	0	0	0	CHO-K1 ctr=16;KCNQ1 sel pot=28;KCNQ2 pot confirm=0;Kir21 spec=0;KCNQ2 W236L pot=0
CC1CCN(C(=O)Cn2nnc(-c3ccc(C(C)C)cc3)n2)CC1	0	0	-	-
CCN(CC1COc2ccccc2O1)C(=S)NC1CC2CCC1C2 (centres undefined)	12	0	0	64%	CHO-K1 ctr=37;KCNQ1 sel pot=0;KCNQ2 pot confirm=0;Kir21 spec=0;KCNQ2 W236L pot=0
CCN1CCN(CC(=O)Nc2cc(C(F)(F)F)ccc2OCCOC)CC1	0	0	-	-
CC1(c2ccccc2Cl)NC(=O)N(CC(=O)Nc2ccc(N3CCCCC3)cc2)C1=O (centres undefined)	0	0	-	-
SMILES	KCNQ2 pot	KCNQ2 inh	Kir21 conf inh	HEK293 Tl flux	others
O=C(CCOc1ccccc1)Nc1ccccc1F	0	0	-	-
CC(C)n1cc(NC(=O)c2cc(-c3ccccc3)on2)cn1	12.1	0	0	214.0%	CHO-K1 ctr=13.7;KCNQ1 sel pot=0;KCNQ2 pot confirm=11.2;Kir21 spec=0;KCNQ2 W236L pot=0
CCOC(=O)C1(Cc2ccc(Cl)cc2)CCN(C(=O)c2cc(C)nc(C)n2)CC1	-	0	-	-
COc1ccc(-n2nc(C(=O)NCC(=O)Nc3cccc(Cl)c3)c3ccccc3c2=O)cc1	-	0	-	-
CCN(CC)CCN1C(=O)c2oc3ccccc3c(=O)c2C1c1cccc(Br)c1 (centres undefined)	0	0	-	-
CN(C)S(=O)(=O)c1ccc(Cl)c(C(=O)Nc2ccc(S(=O)(=O)N3CCOCC3)cc2)c1	-	0	-	-
COc1ccc(CCN2CCCC(CN(C)Cc3cc(OC)c(OC)c(OC)c3)C2)cc1 (centres undefined)	0	0	-	-
Cc1ccc(O)c(NC(=O)CCC2CCCCC2)c1	0	0	-	-
Cn1ncc(Br)c1N1C(=O)CCC1=O	-	0	-	-
CCN(CC)CC#CCC(C)(c1ccccc1)c1ccccc1	-	0	0	0
COc1ccccc1C(CCNCc1ccccc1)c1ccc(OC(C)C)cc1 (centres undefined)	-	0	58%	0
CCN(c1ccccc1)S(=O)(=O)c1ccc(C(=O)Nc2ccncc2)cc1	8.2	0	0	0	CHO-K1 ctr=79;KCNQ1 sel pot=0;KCNQ2 pot confirm=9.8;Kir21 spec=0;KCNQ2 W236L pot=0
Cc1cc(NC(=O)CSc2nnc(COc3cccc(C)c3C)n2Cc2ccco2)no1	0	0	-	-
Oc1c(Cl)cc(Cl)cc1/C=N/c1nc(-c2ccc(Cl)cc2)cs1	0	0	-	-
Cc1nn(C)c(C(=O)N/N=C/c2ccccn2)c1[N+](=O)[O-]	0	0	-	-
Cc1cc(C)c2cc(CN(Cc3ccco3)C(=S)NCC3CCCO3)c(=O)[nH]c2c1 (centres undefined)	-	0	-	-
COC(=O)c1ccc(COC(=O)C(CCSC)NC(=O)COc2ccccc2)cc1 (centres undefined)	-	0	-	-
CCOc1c(Cl)cc(C(=O)Nc2ccccc2-c2ccccc2)cc1Cl	-	0	-	-
CC(=O)NC1=NN(C(C)=O)C(c2ccco2)S1 (centres undefined)	-	0	-	-
O=C(CSC(=S)N1CCOCC1)Nc1ncc2c(n1)CC(c1ccco1)CC2=O (centres undefined)	0	0	-	-
Cc1ccc(-c2nc3ccccn3c2NCc2ccc3c(c2)OCO3)cc1	-	0	76%	0
CCN1CCN(C(=O)c2ccc3c(c2)c(C)c(C)n3Cc2ccccc2)CC1	-	0	-	-
COc1ccc(OC)c(NC(=O)c2ccc(Cl)cc2)c1	6.5	0	0	0	CHO-K1 ctr=0;KCNQ1 sel pot=0;KCNQ2 pot confirm=9.8;Kir21 spec=0;KCNQ2 W236L pot=0
O=C1[C@@H]2Cc3c([nH]c4ccccc34)CN2C(=O)CN1CCCO	0	0	-	-
CN(C)CCOc1ccccc1Cc1ccccc1	0	0	-	-
Cc1ccc(F)cc1NCC(=O)Nc1ccc(Cl)cc1F	-	0	-	-
O=C(c1cc2ccccc2oc1=O)N1CCN(S(=O)(=O)c2ccccc2)CC1	0	0	-	-
OCc1ccnc2oc3ccccc3c12	0	0	-	-
